The list is not random: actives were taken first. Their share in the collection is about 27%.
sEH inh = soluble epoxide hydrolase inhibitors, primary screen, biochemical, human sEH | recombinant human sEH enzymatic activity assay | inhibition, % at 2 µM | 91,000 compounds, 0.34% hits | AID 707, 2007; in the data active = inhibition above about 80%
sEH act = soluble epoxide hydrolase activators, primary screen, biochemical, human sEH; AID 717, 2007; 91,000 compounds, 0.04% hits; purified human sEH enzymatic activity, activator screen; activation, % at 2 µM; in the data active = activation above about 37%
CYP2C9 inh = blockers of cytochrome P450 2C9 activity – biochemical, luminescence, ADME assay, primary screen; P11712; inhibition, % at 5 µM; 96,000 compounds, 20% hits; CYP2C9 Supersomes, luciferin-H conversion;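 active = blocking of liver enzyme CYP2C9 beyond about 50% at 5 µM, limit read from the data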
Target sequence (P11712 whole entry, looked up): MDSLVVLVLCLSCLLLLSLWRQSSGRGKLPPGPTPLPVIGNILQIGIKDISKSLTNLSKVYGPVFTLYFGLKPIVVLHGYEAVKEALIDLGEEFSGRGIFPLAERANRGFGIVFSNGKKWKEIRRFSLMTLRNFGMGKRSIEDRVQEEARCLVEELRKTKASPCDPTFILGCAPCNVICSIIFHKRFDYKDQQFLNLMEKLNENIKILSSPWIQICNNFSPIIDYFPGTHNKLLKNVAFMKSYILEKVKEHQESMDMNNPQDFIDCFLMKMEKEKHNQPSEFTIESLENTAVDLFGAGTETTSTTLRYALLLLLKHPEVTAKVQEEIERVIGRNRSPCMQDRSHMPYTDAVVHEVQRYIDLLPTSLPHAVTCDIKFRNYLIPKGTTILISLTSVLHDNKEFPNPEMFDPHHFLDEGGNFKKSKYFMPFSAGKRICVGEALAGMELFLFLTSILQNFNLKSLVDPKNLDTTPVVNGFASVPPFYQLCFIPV
CYP2C19 inhib = blockers of cytochrome P450 2C19 activity – biochemical, luminescence, ADME assay, primary screen. inhibition, % at 5 µM. AID 778, 2007. P33261. CYP2C19 Supersomes, luciferin-H EGE luminescence, 30 min. 96,000 compounds, 21% hits;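 active = CYP2C19 inhibition above a set limit at 5 µM in the primary screen, cut at about 50% in these data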;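 note: plate controls were negative control wells for no effect and 2.5 mM tranylcypromine positive control for full effect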
CYP2C9 act = human CYP2C9 activators, primary screen, biochemical, luminescence; 96,000 compounds, 1.4% hits; recombinant CYP2C9, luciferin-H conversion; hits give high values; factor 1 = untreated enzyme, 0 = blocked; activation factor at 5 µM;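 active = activation factor of 2 or more for CYP2C9 at a 5 µM dose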;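 note: 0 = sulfaphenazole-blocked wells and 1 = vehicle-only wells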
CYP2C19 activ = human CYP2C19 activators, primary screen, biochemical, luminescence; Cytochrome P450 2C19 (Homo sapiens), P33261; recombinant CYP2C19, luciferin-H EGE luminescence; hits give high values; 0 = fully inhibited enzyme, 1 = untreated enzyme; activation factor at 5 µM; 96,000 tested, under 10 active;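 active = activation factor of at least 2 at 5 µM in the primary screen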;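 note: 0 = wells with 2.5 mM tranylcypromine and 1 = vehicle-only wells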
Starred values were filed as active, the others as inactive; · = no result given.

SMILES	sEH inh	sEH act	CYP2C9 inh	CYP2C19 inhib	CYP2C9 act	CYP2C19 activ
Cc1oc(-c2ccccc2Cl)nc1CS(=O)CC(=O)NCc1cccs1 (centres undefined)	·	·	68.8*	71.0*	0.3	0.3
Cc1ccc(S(=O)(=O)N2CCCC(C(=O)NC3=NCCS3)C2)cc1 (centres undefined)	0.6	2.0	-1.3	-3.2	1	1
CCCC1=C(C(=O)OCC)C(c2ccc(N(C)C)cc2)n2ncnc2N1 (centres undefined)	-0.1	-0.9	13.6	16.3	0.9	0.8
CCOC(=O)Cn1c(=O)c2c(nc(N3CCCCC3)n2C)n(C)c1=O	-7.0	4.7	54.7*	11.5	0.5	0.9
O=[n+]1c2c(n([O-])c3c1CCCC3)CCCCC2	-20.2	19.5	-0.1	2.4	1	1
Cc1ccc(COn2c(-c3ccc(Cl)cc3Cl)nc3ncccc32)cc1	0.0	3.1	34.3	82.8*	0.7	0.2
Cc1ccnc(NC(=O)CCC2CCCCC2)c1	-8.0	7.5	12.6	86.1*	0.9	0.1
COC(=O)CC/C(O)=C1\C(=O)CC(C)(C)CC1=Nc1ccccc1OC	4.5	-6.2	13.5	31.5	0.9	0.7
CN(C)c1ccnc(-n2cccc2/C=N/OCc2ccc(F)cc2Cl)c1C#N	-9.8	9.9	95.8*	98.2*	0	0
N#CC1=C(N)Oc2cc(N)ccc2C1c1ccc(F)cc1 (centres undefined)	-9.4	6.2	50.2*	74.4*	0.5	0.3
O=C(CSc1nc2ccccc2c(=O)[nH]1)NCc1ccc(Cl)cc1	6.1	-11.3	51.4*	17.7	0.5	0.8
O=c1c(-c2ccnn2-c2ccccc2F)cnc2n1CCS2	-8.9	8.8	11.7	57.6*	0.9	0.4
C=COCCNC(=O)Nc1ccc(Cl)cc1Cl	9.6	-6.0	9.0	10.0	0.9	0.9
O=C(OCCN(CCOC(=O)c1ccncc1)S(=O)(=O)c1cccs1)c1ccncc1	14.0	-14.2	99.9*	99.1*	0	0
CC(C)C(c1nnnn1Cc1ccc(F)cc1)N1CCN(Cc2ccc3c(c2)OCO3)CC1 (centres undefined)	-13.6	18.2	72.1*	86.9*	0.3	0.1
CC(=O)NS(=O)(=O)c1ccc(NC(=O)c2cc(-c3ccc(C)c(C)c3)nc3ccccc23)cc1	-2.9	3.4	16.5	11.7	0.8	0.9
CC1CC(C)CN(Cc2nc3c(c(=O)n(C)c(=O)n3C)n2CCN2CCOCC2)C1 (centres undefined)	-5.9	7.4	18.7	7.1	0.8	0.9
O=C1CCCc2oc3ccc(O)cc3c21	7.6	-5.0	·	·	·	·
CCOc1ccc(NC(=O)CN2CCN(CC(=O)Nc3cccc(F)c3)CC2)cc1	·	·	18.7	27.3	0.8	0.7
Cc1cccn2c(=O)c3cc(C(=O)NCCc4ccccc4)c(=N)n(CCCn4ccnc4)c3nc12	4.2	-2.3	57.8*	55.1*	0.4	0.4
COCCn1c(C)cc(C(=O)COC(=O)CCN2C(=O)c3ccccc3C2=O)c1C	-5.1	3.0	13.5	33.0	0.9	0.7
COc1cc(C2C(C#N)=C(N)Oc3cc(N)ccc32)cc(OC)c1OC (centres undefined)	-5.7	4.7	·	·	·	·
COc1ccc(CCNC(=O)CCN2C(=O)COc3ccccc32)cc1OC	·	·	23.6	82.1*	0.8	0.2
CCCCCCNC(=O)Nc1ccccc1	71.3	-70.9	56.3*	96.1*	0.4	0
CN(/N=C/c1cccs1)c1cc(=O)n(C)c(=O)[nH]1	16.1	-12.5	·	·	·	·
SMILES	sEH inh	sEH act	CYP2C9 inh	CYP2C19 inhib	CYP2C9 act	CYP2C19 activ
COc1cccc(/C=N/NC(=O)CCc2ccccc2)c1	14.5	-12.0	5.1	60.1*	0.9	0.4
CCOc1ccc(OCc2cccc(C(=O)N3CCCC3)c2)cc1	13.7	-9.3	65.9*	39.7	0.3	0.6
CCOC(=O)C1=C(O)/C(=C\c2ccc(CNC(=O)C(=O)Nc3ccc(C)c(C)c3)o2)N=C1C	-25.3	22.0	82.6*	55.2*	0.2	0.4
O=C(NCc1ccco1)c1ccccc1F	6.1	-8.9	7.9	-10.8	0.9	1.1
COc1ccccc1C1C(C(N)=O)=C(C)Nc2nc(-c3ccccc3Cl)nn21 (centres undefined)	6.5	-8.0	-7.8	26.5	1.1	0.7
COc1cc2c(cc1OC)CN(C(=O)C1(c3ccccc3)CC1)CC2	-2.7	2.3	53.8*	36.8	0.5	0.6
COc1ccccc1NC(=O)NS(=O)(=O)c1ccc(C)cc1	6.8	-6.1	47.2	1.2	0.5	1
Cc1cc2cc(CCNC(=O)c3c(-c4ccccc4Cl)noc3C)c(=O)[nH]c2cc1C	·	·	47.0	13.3	0.5	0.9
COc1cccc(C(=O)Nc2cccc(-c3nnc(-c4ccco4)o3)c2)c1	6.9	-6.2	69.5*	77.0*	0.3	0.2
N#Cc1c(N2CCCCC2)nc(N2CCCCC2)c2c1CCN(Cc1ccccc1)C2	27.5	-27.5	95.8*	67.8*	0	0.3
COc1cc(C2CC(=O)c3c([nH]c(C(=O)OCCOC(C)C)c3C)C2)cc(OC)c1OC (centres undefined)	6.2	-6.5	79.1*	33.9	0.2	0.7
CCCCn1c(SCc2nc3ccccc3s2)nc2cc(S(N)(=O)=O)ccc21	-4.1	2.7	72.7*	16.9	0.3	0.8
CCOc1ccc(-n2cc(C(=O)Nc3ccc(Cl)cn3)c3cc(OC)c(OC)cc3c2=O)cc1	-12.9	8.2	-7.0	-19.9	1.1	1.2
O=C(O)CCC(=O)Nc1ccc(C(=O)N2CCCCC2)cc1	1.9	-2.2	15.3	15.0	0.8	0.8
CC(C(=O)O)C1SC(=O)NC1=O (centres undefined)	15.7	-16.4	0.8	-15.1	1	1.2
Cn1nc(C(F)(F)F)c2cc(C(=O)Nc3ccc(F)cc3F)sc21	8.6	-10.4	-61.4	7.3	1.6	0.9
O=C(CSc1nnc2c(Cl)cc(Cl)cn12)NC1CCS(=O)(=O)C1 (centres undefined)	0.6	-0.9	25.7	8.1	0.7	0.9
Cc1noc(C)c1COC(=O)c1ccc2c(c1)OCCO2	0.9	-1.8	·	·	·	·
CC(c1ccccc1)C1C(C#N)=C(N)OC2=C1C(=O)CCC2 (centres undefined)	-0.8	0.9	19.2	62.1*	0.8	0.4
Cc1cc(C)c(CSc2ncc(-c3ccc([N+](=O)[O-])cc3)[nH]2)c(C)c1	-8.6	8.2	65.0*	34.0	0.3	0.7
Clc1ccsc1-c1csc(-c2cccnc2)n1	-6.4	4.9	6.3	62.0*	0.9	0.4
